In PubChem BioAssay (NCI) one finds growth data, which are given here for six compounds.

Each structure is given as a SMILES string. Several values for one entry are separate records, joined by “and”; a condition that tells them apart may be missing. Equal values may be shown once. This is part of a sample that, as a whole, favours compounds with a hit. Of some 83,000 tested, about 20% had one in any assay.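 Growth was measured after 48 h exposure to one concentration of compound in 96-well plates. Values under 10 count as active.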 Activity calls are given as the source filed them.

What all share (test): NCI-60 one-dose screen, 48 h (100 = growth as untreated, 0 = no growth, -100 = all killed)
Common to all, as to conditions: 10 µM unless noted

In experiment [1] the test system is HCT-15 colon.
Experiment [2] relates to HT29 colon.
For experiment [3], the system named is SNB-75 CNS.
Experiment [4] concerns SNB-19 CNS.
Experiment [5] concerns U251 CNS.
Experiment [6] has as its system PC-3 prostate.
The subject of experiment [7] is SK-MEL-5 melanoma.
The test system of experiment [8] is UACC-62 melanoma.
Experiment [9] relates to SK-MEL-28 melanoma.
Experiment [10] concerns SK-MEL-2 melanoma.
The test system of experiment [11] is EKVX NSCLC.
The test system of experiment [12] is SN12C renal.
The subject of experiment [13] is UO-31 renal.
Experiment [14] deals with TK-10 renal.
For experiment [15], the system named is ACHN renal.
The test system of experiment [16] is CAKI-1 renal.
Experiment [17] has as its system A498 renal.
For experiment [18], the system named is CCRF-CEM leukemia.
The test system of experiment [19] is MOLT-4 leukemia.
Experiment [20] concerns LOX IMVI melanoma.

For the compound `COc1cc2c(Nc3ccc(Cl)c(Cl)c3F)ncnc2cc1OCC1C[C@@H]2CN(C)C[C@@H]2C1` (stereo partly drawn), the growth is -89.2% (active) and -0.559% (active) in [1]; -90.2% (active) and -11.5% (active) in experiment [2]; -96% (active) and -40.9% (active) in [3]; -93.5% (active) and 32.1% (inactive) in experiment [4]; -97.6% (active) and 13% (inactive) in [5]; -57.1% (active) and 15.6% (inactive) in experiment [6]. The growth in experiment [7] was -97.6% (active) and -97.4% (active); in [8] it was -86.3% (active) and -27.8% (active); in experiment [9], -96.3% (active) and -63.1% (active); in [10] it was 74.2% (inactive); in experiment [11], -83% (active) and 41.9% (inactive); in experiment [12], -76.7% (active) and 18.4% (inactive). For the same compound, the growth in [13] was -84.8% (active) and -66.7% (active); in experiment [14] it was -94.8% (active) and -18.4% (active); in experiment [15], -97.8% (active) and 8.5% (active); in experiment [16] it was -77.2% (active) and -2.69% (active); in experiment [17], -95.7% (active) and -81.6% (active); in experiment [18], -44.9% (active) and -0.854% (active). The growth in experiment [19] was -53% (active).
Turning to `O=C1c2ccccc2C(=O)c2c(NCCNCCO)ccc(NCCNCCO)c21`, the growth in experiment [1] is 70.2% (inactive) and 75.4% (inactive) and 72.6% (inactive); in experiment [2], 2.99% (active) and 16.2% (inactive) and 14.9% (inactive); in experiment [3] it was -26.9% (active) and -4.55% (active) and -6.89% (active); in experiment [4], -11% (active) and 14.5% (inactive) and 7.49% (active); in [5] it was -4.94% (active) and 5.29% (active); in experiment [6], -58.4% (active) and 36.2% (inactive) and 20.3% (inactive). For the same compound, the growth is -50.5% (active) and 7.59% (active) and 3.46% (active) in experiment [7]; -73.4% (active) and 10.3% (inactive) and 6.9% (active) in [8]; -35.6% (active) and 0.446% (active) and 1.46% (active) in [20]; -75.2% (active) and -0.89% (active) and -16.8% (active) in experiment [10]; -0.766% (active) and 4.9% (active) and 7.36% (active) in experiment [12]; -5.63% (active) and 55.9% (inactive) and 44.7% (inactive) in [13]. For the same compound, the growth was 21.8% (inactive) and 54.6% (inactive) and 38.8% (inactive) in experiment [14]; 17.9% (inactive) and 24.5% (inactive) and 22.7% (inactive) in [15]; 19.8% (inactive) and 50.9% (inactive) and 35.4% (inactive) in experiment [16]; -4.91% (active) and 79.3% (inactive) and 29.9% (inactive) in [17]; 153% (inactive) and 10.2% (inactive) and 1.67% (active) in experiment [18]; 143% (inactive) and -3.2% (active) and -1.56% (active) in [19].
Regarding `CNC(=O)c1cccnc1`, the growth is 103% (inactive) in experiment [1]; 105% (inactive) in experiment [2]; 92.5% (inactive) in experiment [3]; 105% (inactive) in [4]; 92.3% (inactive) in [5]; 96.9% (inactive) in experiment [6]. The growth was 107% (inactive) in [7]; 113% (inactive) in experiment [8]; 92.9% (inactive) in [20]; 118% (inactive) in experiment [10]; 110% (inactive) in experiment [11]; 111% (inactive) in experiment [12]. The growth was 103% (inactive) in [14]; 104% (inactive) in experiment [15]; 85.6% (inactive) in experiment [17]; 87.9% (inactive) in experiment [18]; 106% (inactive) in [19].
On to `Oc1ccccc1C=NCC1CCC(CN=Cc2ccccc2O)CC1` (stereo not drawn), for which the growth in experiment [1] is 7.98% (active); in [2] it was 17.1% (inactive); in [3], 101% (inactive); in experiment [4] it was 94.6% (inactive); in [5], 78.4% (inactive); in [6], 77.8% (inactive). Further, the growth in experiment [7] was 92.8% (inactive); in experiment [8] it was 88.7% (inactive); in experiment [9], 128% (inactive); in experiment [10], 12.8% (inactive); in [11], 109% (inactive); in experiment [12], 91% (inactive). Further, the growth is 72.4% (inactive) in [13]; 98.2% (inactive) in [14]; -13.8% (active) in experiment [15]; 46.1% (inactive) in experiment [16]; 117% (inactive) in [17]; 83.9% (inactive) in [18]. Moreover, the growth in [19] was 75.6% (inactive).
For `CC(C)Cc1ccc(C(C)C(=O)NCc2ccc(Cn3c(=O)sn(CCCI)c3=O)cc2)cc1` (stereo not drawn), the growth is 101% (inactive) and -54.2% (active) in experiment [1]; 61.7% (inactive) and -58.7% (active) in [2]; 95.4% (inactive) and -73.6% (active) in experiment [3]; 85.4% (inactive) and 37.4% (inactive) in experiment [4]; 83.4% (inactive) and -70.5% (active) in experiment [5]; 93.6% (inactive) and -70% (active) in experiment [6]. The growth was 74.2% (inactive) and -96.6% (active) in experiment [7]; 95.2% (inactive) and -83.2% (active) in experiment [8]; 106% (inactive) and -72.2% (active) in experiment [9]; 104% (inactive) and -40.1% (active) in experiment [10]; 90.6% (inactive) and -64.7% (active) in [11]; 90.4% (inactive) and -76.9% (active) in experiment [12]. Also, the growth in experiment [14] is 99.8% (inactive) and -90.7% (active); in experiment [15] it was 72% (inactive) and -100% (active); in [16], 92.1% (inactive) and -82.9% (active); in [17], 79.4% (inactive) and -2.41% (active); in experiment [18] it was 37% (inactive) and 2.58% (active); in [19] it was 49% (inactive) and -3.72% (active).
As for `CC(/C=N/N1C(=O)c2ccccc2C1=O)c1ccccc1` (stereo not drawn), the growth was 98.2% (inactive) in experiment [1]; 108% (inactive) in experiment [2]; 83% (inactive) in experiment [3]; 95.9% (inactive) in [4]; 99.5% (inactive) in experiment [5]; 102% (inactive) in [6]. The growth in experiment [7] was 99.4% (inactive); in [8], 111% (inactive); in experiment [20], 98.3% (inactive); in experiment [10], 110% (inactive); in experiment [12] it was 99.6% (inactive); in experiment [13], 88.1% (inactive). Also, the growth in experiment [14] is 113% (inactive); in experiment [15], 97.4% (inactive); in experiment [17], 98% (inactive); in experiment [18], 110% (inactive); in experiment [19] it was 106% (inactive).
